JMJD2A Tudor = qHTS Assay for Inhibitors of JMJD2A-Tudor Domain; AID 504339, 2011; Potency, µM (highest dose often 114 µM), hits mostly inhibitors; AlphaScreen JMJD2A-Tudor / H3K4me3 peptide binding; actives 4.4% (n = 390,000); Lysine-specific demethylase 4A (Homo sapiens), O75164; further: nearly all actives have a fitted effect of over 50% in size
HP1b chromo inh = HTS for Inhibitors of HP1-beta Chromodomain Interactions with Methylated Histone Tails; AlphaScreen HP1-beta / biotin-H3K9me3 peptide binding; Potency, µM (titrated, usually from 114 µM), most hits filed as inhibitors; actives 0.56% (n = 390,000); AID 540317, 2011; further: nearly all actives have a fitted effect of over 70% in size
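HP1-beta protein (50 nM final) preincubated 30 min at room temperature with biotinylated H3(1-18)K9me3 peptide (50 nM) in PBS pH 7.4, 0.01% Tween-20, then compound added for 30 min. AlphaScreen streptavidin donor/nickel chelate acceptor beads (10 ug/mL final), 30 min dark, luminescence read.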
Sfp inh = qHTS Assay for Inhibitors of Bacillus subtilis Sfp phosphopantetheinyl transferase (PPTase). actives 3.5% (n = 310,000). Biochemical Sfp PPTase activity, qHTS. 4'-phosphopantetheinyl transferase ffp (Bacillus subtilis), Q9F4F7. Potency, µM, hits mostly inhibitors;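 further: the enzyme is Sfp with the accession as filed and its product quenches rhodamine fluorescence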
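Fluorescence-quenching assay: 15 nM Sfp-PPTase preincubated 15 min at room temperature with compound, then 5 uM rhodamine-CoA and 12.5 uM BHQ-2-labelled YbbR peptide added. Fluorescence (ex 525/em 598 nm) read at start and after 30 min; difference gives rate.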
TDP1 inh = qHTS Assay for Inhibitors of Tyrosyl-DNA Phosphodiesterase (TDP1); Tyrosyl-DNA phosphodiesterase 1 (Homo sapiens), Q9NUW8; recombinant TDP1, AlphaScreen DNA substrate cleavage; Potency, µM (doses to about 130 µM), most hits filed as inhibitors; actives 0.28% (n = 350,000); AID 485290, 2010; further: nearly all actives have a fitted effect of over 40% in size
Target sequence (Q9NUW8 whole entry, looked up): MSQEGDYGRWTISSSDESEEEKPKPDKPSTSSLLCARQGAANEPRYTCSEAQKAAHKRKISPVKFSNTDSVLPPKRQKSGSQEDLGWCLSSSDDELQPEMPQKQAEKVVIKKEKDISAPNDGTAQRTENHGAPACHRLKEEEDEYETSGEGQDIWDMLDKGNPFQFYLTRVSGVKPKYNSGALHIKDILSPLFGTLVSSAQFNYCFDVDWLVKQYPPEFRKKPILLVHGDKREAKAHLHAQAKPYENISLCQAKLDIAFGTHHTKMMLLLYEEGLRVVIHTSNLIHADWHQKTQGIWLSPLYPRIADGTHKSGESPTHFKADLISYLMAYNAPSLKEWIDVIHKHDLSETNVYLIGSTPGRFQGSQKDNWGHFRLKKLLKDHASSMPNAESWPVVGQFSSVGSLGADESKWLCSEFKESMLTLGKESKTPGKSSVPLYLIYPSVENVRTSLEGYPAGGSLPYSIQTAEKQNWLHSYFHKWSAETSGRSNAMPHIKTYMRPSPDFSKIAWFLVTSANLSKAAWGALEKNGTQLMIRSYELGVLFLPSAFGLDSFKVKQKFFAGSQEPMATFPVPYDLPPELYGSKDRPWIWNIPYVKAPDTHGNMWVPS
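Steps: enzyme plus compound, 15 min RT; add biotin/phosphotyrosine-FITC oligonucleotide (15 nM final), react 5 min; add donor/acceptor beads (10 ug/ml final), 10 min; read AlphaScreen. Tdp1 at 1 nM final.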
G9a block = qHTS Assay for Inhibitors of Histone Lysine Methyltransferase G9a; actives 8.8% (n = 350,000); G9a H3K9 monomethylation, AlphaScreen, 2 h; AID 504332, 2011; Histone-lysine N-methyltransferase EHMT2 (Homo sapiens), Q96KQ7; Potency, µM (titrated, usually from 102 µM), actives largely listed as inhibitors; further: nearly all actives have a fitted effect of over 75% in size
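Compounds were preincubated with 20 nM G9a for 15 min, after which biotinylated H3K9 peptide (500 nM) and SAM (20 uM) started a 2 h room-temperature reaction. Monomethylated product was quantified by antibody-based AlphaScreen chemiluminescence.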
BAZ2B inh = qHTS Assay for Inhibitors of BAZ2B; Bromodomain adjacent to zinc finger domain protein 2B (Homo sapiens), Q9UIF8; AlphaScreen BAZ2B-H3K14Ac peptide displacement; Potency, µM (highest dose often 114 µM), usual class: inhibitors; actives 4.4% (n = 360,000); AID 504333, 2011; further: nearly all actives have a fitted effect of over 60% in size
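In this displacement format the biotinylated H3(5-23) peptide acetylated at Lys14 serves as ligand at 50 nM, with BAZ2B at 50 nM in PBS pH 7.4 containing 0.01% Tween-20. Donor and acceptor beads are 10 ug/mL final.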
A number is an active result; 0 = inactive; ? = inconclusive; - = not tested or not shown; [ ] = dose if it differs, or a comment. Most compounds without a hit are left out; they make up all but 12% or so of the library. The call rests on the fitted dose curve; in most records, active means well fitted curve in the direction sought with a large enough effect; inconclusive means small, poorly fitted or top-dose-only effect, or another doubt; inactive means no such curve, though single readings can be large; an effect the other way counts as inactive or inconclusive.

SMILES	JMJD2A Tudor	HP1b chromo inh	Sfp inh	TDP1 inh	G9a block	BAZ2B inh
CC(=O)Nc1cccc(C(=O)N/N=C/c2cccc(C)n2)c1	13µM	0	?	-	0	0
C=CCc1ccccc1Oc1cc(OC)nc(N)n1	0	0	-	0	0[0.501 µM]	0
O=C(CCC1CCCN(c2ncccn2)C1)NCc1ccc(F)c(F)c1 (configuration not stated)	0	0	0	0	0	0
C/C=C(\C)CN1CCN(c2cc(C)ccc2C)CC1	5.62µM	?	?	0	1.26µM	0
COc1ncc2nc(C)c(=O)n(CCC#N)c2n1	-	-	0	-	0[12.7 µM]	-
O=C(CNC(=O)c1ccccc1Br)N/N=C/c1cc(Br)ccc1O	0	0	0	0	0	0
CC(=O)N1CCC2(CC1)CN(Cc1ccc(C#N)cc1)C2	-	-	0	-	0[12.7 µM]	-
COCCN(CCOC)S(=O)(=O)c1ccc(C(=O)Nc2nnc(C3CC3)o2)cc1	10µM	0	0	0	0[12.7 µM]	31.6µM
CN1C(=O)Cc2cc(S(=O)(=O)CCC(=O)Nc3ccccc3)ccc21	0	0	-	0	0	0
O=C(O)c1n[nH]c2c1CCCCC2	?	0	0	0	10µM	50µM
COc1ccc(/C=C2\SC(c3ccc(C)cc3)=NC2=O)cc1OC	28.2µM	20µM	?	0	2.24µM	0
Cc1cccc(C(=O)NC(=S)NNC(=O)COc2ccc(Cl)cc2)c1	?	?	?	0	3.2µM	0
Cc1ccc(C)c(OCCCC(=O)Nc2ccc(N3CCOCC3)cc2)c1	-	-	0	0	40µM	?
Cc1cnc(CNc2ccnc(-c3cccc(NS(C)(=O)=O)c3)n2)cn1	-	-	0	-	0[0.501 µM]	-
NN1C(=O)/C(=C2/Sc3ccccc3N2CCCS(=O)(=O)O)SC1=S	?	0	0	-	40µM	79µM
CC1CCN(S(=O)(=O)c2ccc(C(=O)OC(C)C(=O)NC3CCCCC3C)cc2)CC1 (configuration not stated)	0	0	0	0	32µM	0
Cc1ccc(-n2sc3ccccc3c2=O)cc1S(=O)(=O)N1CCCCC1	7.9µM	?	1.6µM	0	0.89µM	5.6µM
COc1cc(/C=C2\SC(N)=NC2=O)ccc1OCC(=O)Nc1ccc(C)cc1	0	0	0	0	0	0
COc1cccc(NC(=O)CSc2nnc3scc(-c4ccc(Cl)cc4)n23)c1	0	0	-	-	?	0
CC1=CC(c2ccc(Cl)cc2)n2nc(NC(=O)CCC(=O)O)nc2N1 (configuration not stated)	?	0	0	0	20µM	50.1µM
CC(C)(C)OC(=O)CNC(=O)c1nc[nH]c1C(=O)N1CCNCC1	?	0	-	0	0[2.33 µM]	79µM
CSc1nc(NCCCN(C)C)c2c3c(sc2n1)CN(C)CC3	-	-	0	-	50µM	0
CN(CC(=O)Nc1cc(C(F)(F)F)ccc1-n1cncn1)Cc1ccccc1N1CCOCC1	0	0	-	-	-	-
C/C(=N/NS(=O)(=O)c1ccc(C)c(C)c1)c1ccncc1	0	0	0	0	0[0.501 µM]	0
COc1ccccc1NS(=O)(=O)c1cc(NC(=O)c2cccs2)ccc1N1CCCC1	?	?	20µM	0	1.6µM	0
SMILES	JMJD2A Tudor	HP1b chromo inh	Sfp inh	TDP1 inh	G9a block	BAZ2B inh
CCc1ccc(C2=C(C)C(N3CCC(C(=O)NCc4ccccc4)CC3)=NS2(=O)=O)cc1	0	0	-	0	0	0
COc1cc(OC)c(NC(=O)CCn2cnc3onc(-c4ccc(F)cc4)c3c2=O)cc1Cl	0	0	-	0	0	0
CCOc1cccc2cc(C(=O)NCc3ccc(F)cc3)c(=N)oc12	0	0	0	0	0	0
S=C1NC2(CCS1)Oc1ccccc1C1CC(c3ccccc3)=NN12 (configuration not stated)	-	-	?	-	50µM	?
C=CCn1c(CCSCc2ccccc2)n[nH]c1=S	16µM	0	0	0	7.1µM	0
Cn1c(=O)c2c(SCC(=O)NCc3ccco3)nc(-c3cccc(F)c3)nc2n(C)c1=O	?	0	-	0	0	0
CCOC(=O)c1[nH]c(C)c(C(=O)N(CC)CC)c1C	0	0	0	0	79.4µM	0
C=CCNCCOCCSc1ccc(Cl)cc1	3.2µM	?	0	0	7.9µM	?
CC(=O)NNc1nc(-c2ccc(C)cc2)cs1	0[11.4 µM]	0	40µM	0	32µM	0
Cc1ccc(C(=O)Nc2nn(C)c3cccc(F)c23)cc1	0	0	0	0	?	0
CCCCN1C=CC(=C2C(=O)c3ccccc3C2=O)C=C1	0	0	0	0	50µM	0
COc1cc(/C=N/N=C(N)N)ccc1OCc1ccc(Cl)cc1	?	0	16µM	0	?	0
Cc1ccc(S(=O)(=O)/N=C2/NC(=O)/C(=C/c3ccccc3)S2)cc1	0	0	0	0	50µM	?
O=C(NCCC(=O)N1CCN(c2ccccn2)CC1)c1ccc(Cl)cc1	0	0	-	0	-	-
COCCn1c(SCc2cc(=O)n3ccsc3n2)nnc1-c1ccncc1	40µM	0	0	0	0	0
COC1=NS(=O)(=O)c2ccccc21	0	0	0	0	?	0
Cc1cccn2c(=O)c(C=C(C#N)C#N)c(N3CCN(c4cccc(Cl)c4)CC3)nc12	0	0	0	-	0	0
C=C(C)Cn1c(SCC(=O)Nc2cccc(Cl)c2)nc2sc3c(c2c1=O)CCCC3	0	0	-	-	0	0
COc1ccc(S(=O)(=O)NC2CCSc3ccccc32)cc1OC (configuration not stated)	0	0	0	0	50.1µM	0
O=C1/C(=C\c2cc(Cl)c(O)c(Cl)c2)SC(=S)N1Cc1ccccc1	50µM	?	?	-	14µM	50µM
C[N+]1(C2CCC3CCCC2C3O)CCCCC1 (configuration not stated)	20µM	0	0	0	?	0
O=C(COC(=O)c1ccc([N+](=O)[O-])o1)Nc1ncc(Cl)cc1Cl	0	0	-	0	-	-
COc1cccc(CNC(=O)CCNS(=O)(=O)c2ccc(Br)s2)c1	?	0	0	0	0	0
COc1ccc2nc(N=Nc3ccc(O)c4ccccc34)sc2c1	?	?	0	0	3.16µM	2.82µM
CCc1ccc(S(=O)(=O)NC(=S)Nc2ccccc2)cc1	0	0	16µM	0	18µM	0

Source: PubChem (National Center for Advancing Translational Sciences (NCATS))
